Bioassay records as filed in PubChem.
The list is not random: actives were taken first. Their share in the collection is about 6.6%.
Gli-Sufu block: Gli-Sufu pathway antagonism. Sufu-KO-LIGHT fibroblasts, Gli luciferase reporter luminescence. inhibition, % at 5 µM. 340,000 tested, 0.74% active. AID 588413;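 active means inhibition above about 55%, limit read from the data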;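 further: 0% = DMSO-treated cells and 100% = wells with medium but no cells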
Mdm2-MdmX inh: inhibitors of human Mdm2/MdmX interaction. 330,000 tested, 3% active. SaOS-2 split-luciferase Mdm2/MdmX complementation, luminescence. O15151+Q00987. inhibition, % at 8 µM;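 active means inhibition of at least 50% at 8 µM in the primary screen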
Target sequence (O15151 whole entry, looked up): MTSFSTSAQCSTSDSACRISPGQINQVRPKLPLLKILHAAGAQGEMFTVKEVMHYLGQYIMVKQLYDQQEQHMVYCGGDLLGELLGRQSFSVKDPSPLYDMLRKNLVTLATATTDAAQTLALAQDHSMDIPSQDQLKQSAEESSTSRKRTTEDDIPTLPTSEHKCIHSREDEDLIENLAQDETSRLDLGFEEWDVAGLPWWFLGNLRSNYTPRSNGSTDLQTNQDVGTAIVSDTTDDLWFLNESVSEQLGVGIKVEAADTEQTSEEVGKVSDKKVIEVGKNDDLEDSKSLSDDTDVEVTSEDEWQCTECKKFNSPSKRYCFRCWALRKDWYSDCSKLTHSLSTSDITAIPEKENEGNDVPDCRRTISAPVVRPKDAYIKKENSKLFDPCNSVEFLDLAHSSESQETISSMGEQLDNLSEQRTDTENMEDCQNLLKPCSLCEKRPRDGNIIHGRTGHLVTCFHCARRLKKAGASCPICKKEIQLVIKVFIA
Target sequence (Q00987 whole entry, looked up): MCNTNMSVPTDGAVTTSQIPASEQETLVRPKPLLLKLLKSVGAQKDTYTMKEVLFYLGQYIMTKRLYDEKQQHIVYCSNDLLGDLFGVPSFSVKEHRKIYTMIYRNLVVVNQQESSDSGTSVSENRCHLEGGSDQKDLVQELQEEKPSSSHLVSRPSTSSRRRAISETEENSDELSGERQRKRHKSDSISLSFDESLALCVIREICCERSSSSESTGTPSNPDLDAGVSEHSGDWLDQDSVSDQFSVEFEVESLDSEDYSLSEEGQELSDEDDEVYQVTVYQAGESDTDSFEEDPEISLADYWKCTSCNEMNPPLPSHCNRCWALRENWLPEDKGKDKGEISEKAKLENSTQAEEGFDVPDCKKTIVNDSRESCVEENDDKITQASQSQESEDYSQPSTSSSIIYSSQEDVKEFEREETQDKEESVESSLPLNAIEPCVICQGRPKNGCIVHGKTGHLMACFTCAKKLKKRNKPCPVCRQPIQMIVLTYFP
MPTP inh: inhibitors of mitochondrial permeability transition pore. isolated mouse mitochondria, Ca2+ swelling absorbance, 30 min. inhibition, % at 10 µM. 360,000 tested, 1.4% active. AID 602449;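 active means inhibition of 50% or more, scaled per plate between neutral and stimulator controls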;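 further: 0% = DMSO wells given calcium and 100% = 1 mM EGTA wells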
Beta apoptosis: beta cell apoptosis inhibition; INS-1E cytokine-induced death, ATP luminescence, 48 h; percent of positive-control rescue, neutral wells zero; protection from apoptosis, % (test concentration not listed); 300,000 tested, 0.8% active; AID 435005;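 active means Every replicate reaches about 75%, or at least half do and their mean reaches it too, limit read from the data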;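 further: 0% = cytokine-treated negative control wells and 100% = positive control rescue; higher means more ATP so stronger rescue from cytokine killing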
NR3A LBD binder: modulates the human NR3A ligand-binding domain | NR3A LBD differential scanning fluorimetry, Tm shift; 0% = protein alone, 100% = glycine-bound protein | Tm shift relative to glycine control, % at 25 µM | 340,000 tested, 2.5% active | AID 1259313;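 active means melting temperature shift of at least 10% of the positive control shift, at one fixed dose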
CSC inhib: blocks cancer stem cells; cancer stem cell-like cells viability, luminescence; 300,000 tested, 1.1% active; AID 2717; inhibition, % at 7.5 µM; in the data active means inhibition above about 75%; tested in HMLE shEcad cells
The depositor's hits bear a star; x = no result shown.

SMILES | Gli-Sufu block | Mdm2-MdmX inh | MPTP inh | Beta apoptosis | NR3A LBD binder | CSC inhib
COc1cccc(C2C(C(=O)OC(C)C)=C(C)N=c3s/c(=C\c4ccc(C(=O)O)cc4)c(=O)n32)c1 (stereo unspecified) | -24.1 | 1.1 | 1.0 | -3.1 | -1.8 | 22.1
O=C(OCc1c(F)cccc1Cl)c1cnc2ccccc2n1 | 9.9 | 15.7 | -0.4 | 4.2 | 0.8 | -0.8
O=C(O)C1CCC2CCCC21 (stereo unspecified) | x | x | -1.0 | x | x | x
COc1cccc(-n2nc(C(N)=O)c(O)cc2=O)c1 | 1.3 | 16.2 | -1.0 | -4.8 | -0.2 | 4.0
COc1cc(/C=C/C(=O)c2ccc3c(c2)OCO3)cc(Cl)c1O | -22.0 | 23.7 | 0.5 | -2.3 | -1.5 | 113.1*
Nc1ncnc2c1ncn2[C@@H]1O[C@H](CNCc2cccc(C#Cc3ccccc3)c2)[C@@H](O)[C@H]1O | -9.9 | 14.7 | 5.6 | x | 12.7* | x
COc1cccc(-c2nc(-c3ccc(NC(=O)c4cccnc4)cc3)no2)c1 | -18.8 | 27.9 | -1.7 | 114.0* | -5.6 | 17.6
CC(=O)NC1=C(NC2CCS(=O)(=O)C2)C(=O)c2ccccc2C1=O (stereo unspecified) | 0.9 | 1.6 | 2.0 | 52.5 | 13.1* | -23.2
Nc1cc(=O)nc2cn[nH]n12 | x | x | -1.5 | x | x | x
COc1cc([N+](=O)[O-])c(OC)cc1SCc1n[nH]c(=S)n1-c1ccc(C)cc1 | 5.2 | -5.8 | 2.9 | 0.0 | 11.9* | -3.6
O=c1ccn([C@@H]2O[C@H](CNCc3ccc(-c4cc(C(F)(F)F)ccc4Cl)o3)[C@@H](O)[C@H]2O)c(=O)[nH]1 | 3.6 | x | 0.8 | x | 16.8* | x
O=C(c1cccc(S(=O)(=O)N2CCc3ccccc3C2)c1)N1CCN(c2ccc(O)cc2)CC1 | 26.1 | -11.9 | 2.6 | -5.3 | -0.6 | 155.5*
COCCn1cnc2c1c(=O)n(CC(=O)NCC(F)(F)F)c(=O)n2Cc1ccccc1 | 10.2 | 2.8 | 1.1 | -9.3 | 0.1 | -2.5
COc1ccccc1CNC(=O)C1CCC(CNS(=O)(=O)c2ccccc2)CC1 (stereo unspecified) | 8.9 | 7.0 | 0.9 | x | 0.0 | x
N#Cc1c(Cl)nc(N/N=C/c2ccccc2)c(Cl)c1Cl | -1.1 | 17.3 | 0.2 | 6.2 | -1.5 | 4.7
Cc1nc2ccccc2c2oc(C(=O)N3CCC(N4CCCCC4)CC3)cc12 | 20.4 | -2.4 | 0.3 | 6.7 | 1.7 | -12.1
CCOC(=O)c1nc(NCc2ccccc2)c2ccccc2n1 | 2.6 | 12.7 | 0.2 | 4.2 | -1.9 | 1.5
Cn1c2ccccc2c(=O)c2cc(C#Cc3ccccn3)ccc21 | -32.1 | -146.3 | -1.7 | -2.6 | -12.2 | 82.3*
COc1cc(/C=N/NC(=O)c2cc(C3CC3)[nH]n2)ccc1O | 1.8 | -5.7 | 2.0 | 5.0 | -3.0 | 0.9
CC1(C)c2ssc(=S)c2-c2ccccc2N1C(=O)c1ccco1 | 13.1 | 24.7 | 6.0 | -2.8 | -1.8 | 2.3
CCN(CC)CCOCCOc1cc(C)c(Cl)c(C)c1 | 4.1 | -0.4 | 1.3 | -3.3 | -2.5 | 88.7*
Cc1ccc(S(=O)(=O)N2CCN(CCc3ccncc3)CC2)cc1 | 6.0 | 17.0 | -0.8 | -0.5 | 11.2* | 58.0
C[C@H]1CN([C@@H](C)CO)C(=O)c2cccc(NC(=O)Nc3ccc(C(F)(F)F)cc3)c2O[C@@H]1CN(C)C(=O)Nc1ccc(F)cc1 | 12.8 | 41.7 | 0.1 | 3.9 | 20.6* | 58.0
Cn1c(=O)cc(C(=O)N/N=C/c2ccc(Cl)cc2)[nH]c1=O | -0.1 | -0.4 | -0.1 | -1.2 | 13.4* | -7.2
C=C(C)C(O)CC/C(C)=C/Cc1c(O)ccc(C(=O)/C=C/c2ccc(O)cc2)c1O (stereo unspecified) | 11.7 | 47.0 | 2.9 | x | 14.8* | x
SMILES | Gli-Sufu block | Mdm2-MdmX inh | MPTP inh | Beta apoptosis | NR3A LBD binder | CSC inhib
COc1ccc(C(=O)NCC(=O)OCC(=O)N2CCC(C)CC2)cc1OC | 0.3 | 9.2 | -0.2 | -1.6 | -0.6 | -4.5
CC(=O)C1CCC2C3CCC4=CC(=O)CCC4(C)C3C(O)CC12C (stereo unspecified) | x | x | 0.7 | x | x | x
Cc1ccc(-n2c(SCC(=O)Nc3cc(S(=O)(=O)N4CCOCC4)ccc3Cl)nc3ccccc3c2=O)cc1 | 0.0 | 13.8 | 0.5 | 11.2 | 10.2* | 3.5
Cc1cc(C)cc(NC(=O)c2ccc(NC(=O)c3ccco3)cc2)c1 | 10.9 | -11.8 | 1.4 | x | 18.2* | 3.7
Clc1ccc2scc(CN3CCCCC3)c2c1 | 11.3 | -0.7 | 0.0 | -0.9 | 16.4* | 18.5
CN1CCN(C(=O)c2ccc(Cc3cn(C)c4ccccc34)nc2)CC1 | x | x | -0.8 | x | x | x
Nc1nc(-c2ccccc2)nc2sc3c(c12)CCCC3 | -106.6 | -296.6 | 0.2 | 3.0 | 13.7* | -5.4
CCOC(=O)c1c(NC(=O)C2C3C=CC(C3)C2C(=O)O)sc2c1CCC(C)C2 (stereo unspecified) | 4.2 | 6.6 | 4.2 | -5.3 | -1.3 | -7.1
CC[C@@]1(C(=O)OC)N[C@H](CN(C)C(=O)c2ccc(C(C)(C)C)cc2)[C@@H]2C(=O)N(Cc3ccccc3)C(=O)[C@@H]21 | 4.7 | 42.6 | -1.0 | x | -0.5 | x
CC12CN(C(=O)c3cccc([N+](=O)[O-])c3)C3(C#N)CC1CCC23C (stereo unspecified) | 4.8 | 11.1 | 0.2 | -1.9 | 2.4 | -13.5
Cc1cnc(C=O)c2cccc([N+](=O)[O-])c12 | x | x | 0.6 | x | x | x
CCOc1ccccc1NC(=O)CN(c1cc(C)cc(C)c1)S(=O)(=O)c1c(C)noc1C | -0.9 | -34.2 | 0.8 | x | 2.6 | -14.0
O=C(CN1CCN(S(=O)(=O)c2ccc(Br)cc2)CC1)N/N=C/c1ccc(Cl)c([N+](=O)[O-])c1 | 2.2 | 29.9 | -0.6 | -1.0 | 10.0* | 58.9
Cc1ccc(-c2c(C(=O)N/N=C/c3cccc(Cl)c3)nnn2-c2nonc2N)cc1 | 2.9 | 33.5 | -1.5 | 2.9 | 15.3* | -16.0
COc1cc(/C=C/C(=O)O)ccc1O | 0.3 | 9.8 | -1.3 | x | 0.8 | 3.1
O=C1OCCN1N1CCOC1=O | 0.5 | x | -0.8 | x | 0.5 | x
CCn1c(C(=O)N2CCc3ccccc3C2)cc2oc3ccccc3c21 | 6.3 | -16.8 | 1.9 | -10.4 | -0.1 | 20.7
CCCc1nnc(NC(=O)CCC(=O)N2CCN(Cc3ccc(Cl)cc3)CC2)s1 | 19.7 | 12.1 | -0.9 | -4.0 | -1.4 | -10.5
CC1=C(C(=O)Nc2ccccc2)C(c2ccc(O)cc2)N2C(=O)CSC2=N1 (stereo unspecified) | -8.0 | -0.9 | -0.5 | -2.7 | 11.8* | 2.3
Cc1ccc(/C=N/NC(=O)c2nnn(-c3nonc3N)c2CNc2ccccc2)cc1 | -15.6 | 6.1 | 3.8 | 0.0 | 34.6* | -4.8
Cc1cccc(NC(=O)c2cc(-c3cc(Cl)ccc3O)n[nH]2)c1 | -14.8 | -43.8 | 1.3 | 5.9 | 36.0* | 27.4
CC1(C)Cc2c(sc(NC(=O)COc3ccc(Cl)cc3)c2C(N)=O)C(C)(C)N1 | 32.4 | 25.8 | -0.3 | -3.2 | -2.3 | -2.3
Cc1nn(Cc2ccccc2)c(C)c1C(=O)OCC(=O)c1cc(C)n(CC(F)(F)F)c1C | 3.8 | 28.6 | -9.4 | 8.7 | 2.4 | 77.6*
Oc1ccc2sc(-c3ccccc3O)c(-c3ccc(OCCN4CCCCC4)cc3)c2c1 | x | x | 1.0 | x | x | x
CN(C(=O)CSc1nc2ccccc2n1CCc1ccccc1)C1CCS(=O)(=O)C1 (stereo unspecified) | -9.8 | -32.1 | 1.1 | 0.5 | 14.4* | 10.8
